Test results: PubChem BioAssay (Tox21)
Values joined by “and” are separate entries in the source; they are usually repeats but may differ in a detail not shown here. Equal values may be shown once. Values without a mark were called inactive. Records with an inconclusive call do not appear. A call without a number means that no potency is given here. Active and inactive are the calls of the source. Unless noted, the call rests on the fitted dose curve; in most records, active means well fitted curve in the direction sought with a large enough effect in the repeat runs; inconclusive means weak or mixed curves; inactive means no such curve, though single readings can be large; an effect the other way counts as inactive or inconclusive.

Experiments:
[1] = biological target: Progesterone receptor (Homo sapiens) (UniProt P06401); test: qHTS assay to identify small molecule agonists of the progesterone receptor (PR) signaling pathway (AID 1346784; calls by dose curve; further: nearly all actives have a fitted effect of over 30% in size)
Progesterone receptor (Homo sapiens), sequence (P06401 whole entry, looked up): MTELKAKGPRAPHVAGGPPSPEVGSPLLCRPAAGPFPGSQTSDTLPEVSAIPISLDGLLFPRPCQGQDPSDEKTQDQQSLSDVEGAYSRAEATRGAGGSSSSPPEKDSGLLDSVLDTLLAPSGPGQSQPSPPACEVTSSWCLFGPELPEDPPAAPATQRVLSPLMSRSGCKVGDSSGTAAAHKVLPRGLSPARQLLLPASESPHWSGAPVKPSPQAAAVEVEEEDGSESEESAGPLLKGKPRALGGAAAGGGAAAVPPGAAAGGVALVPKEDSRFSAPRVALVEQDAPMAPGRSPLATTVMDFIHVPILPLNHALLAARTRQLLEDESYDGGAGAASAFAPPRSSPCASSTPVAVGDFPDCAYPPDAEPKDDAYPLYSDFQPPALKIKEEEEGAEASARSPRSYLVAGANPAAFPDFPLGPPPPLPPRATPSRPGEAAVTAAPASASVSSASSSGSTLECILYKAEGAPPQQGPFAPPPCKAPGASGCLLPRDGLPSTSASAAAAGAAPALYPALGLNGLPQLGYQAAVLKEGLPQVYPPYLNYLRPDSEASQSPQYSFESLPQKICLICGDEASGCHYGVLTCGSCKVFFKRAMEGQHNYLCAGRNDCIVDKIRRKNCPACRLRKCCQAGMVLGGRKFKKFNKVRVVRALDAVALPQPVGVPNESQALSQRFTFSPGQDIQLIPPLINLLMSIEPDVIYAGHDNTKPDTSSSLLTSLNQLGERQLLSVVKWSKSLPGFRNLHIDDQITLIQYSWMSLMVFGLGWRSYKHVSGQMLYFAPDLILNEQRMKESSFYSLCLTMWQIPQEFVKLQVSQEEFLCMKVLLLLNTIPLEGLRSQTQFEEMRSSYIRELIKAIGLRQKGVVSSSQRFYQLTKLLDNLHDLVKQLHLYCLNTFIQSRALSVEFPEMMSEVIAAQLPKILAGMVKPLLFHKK
In short: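 Agonist qHTS: compounds pinned onto 3,000 PR-UAS-bla HEK 293T cells per well in charcoal-stripped serum medium, 16hr at 37C, then beta-lactamase activity measured by LiveBLAzer FRET fluorescence after 2 hours at room temperature.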

[2] = biological target: Progesterone receptor (Homo sapiens) (UniProt P06401); test: qHTS assay to identify small molecule antagonists of the progesterone receptor (PR) signaling pathway (AID 1346795; active means well fitted inhibition curve with a large enough effect in the signal ratio in the repeat runs, not every such curve was filed as active; the % refers to the signal ratio; further: potency means the concentration at half of the fitted maximal effect)
In short: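 Antagonist mode with agonist R5020 at 1 nM final and 16 hr incubation at 37C. Reporter was beta-lactamase driven by UAS in HEK293T (PR-UAS-bla), 2% charcoal-stripped serum; signal from LiveBLAzer FRET substrate, 2 hr at room temperature.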

[3] = qHTS assay to identify small molecule antagonists of the progesterone receptor (PR) signaling pathway - cell viability counter screen (AID 1346798); further: nearly all actives have a fitted effect of over 50% in size; further: potency means the concentration at half of the fitted maximal effect
In short: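 Cytotoxicity read as CellTiter-Glo luminescence (30 min, room temperature) in the same wells as the beta-lactamase readout. HEK293T PR-UAS-bla cells in charcoal-stripped 2% FBS received compound and R5020, then 16 h at 37C, 5% CO2.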

[4] = qHTS assay to identify small molecule agonists of the progesterone receptor (PR) signaling pathway - cell viability counter screen (AID 1346799; calls by dose curve; further: nearly all actives have a fitted effect of over 45% in size)
In short: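 Cytotoxicity measured by CellTiter-Glo luminescence (30 min, RT) in the same wells as the PR beta-lactamase agonist read. Those HEK293T cells had 16 h compound treatment at 37 C in 2% charcoal-stripped FBS medium.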

[5] = qHTS assay to identify small molecule antagonists of the TGF-beta/Smad signaling pathway - cell viability counter screen (AID 1346824); further: nearly all actives have a fitted effect of over 50% in size
In short: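 SBE-bla HEK 293T cells were plated overnight at 37 C, then given compounds in DMSO plus TGF-beta1 (added as 0.25 ng/mL solution) for 5 hr. After the bla read, CellTiter-Glo was added to the same wells and luminescence read after 30 min at room temperature.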

[6] = qHTS assay to identify small molecule agonists of the TGF-beta/Smad signaling pathway - cell viability counter screen (AID 1346829); further: top concentration of the series differs between compounds; nearly all actives have a fitted effect of over 45% in size
In short: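 Luminescence from CellTiter-Glo, read after a 30 min room-temperature incubation, gives cell viability of SBE-bla HEK 293T cells treated 5 hr with compounds at 37 C.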

[7] = qHTS assay to identify small molecule agonists of the TGF-beta/Smad signaling pathway (AID 1346859; active means well fitted activation curve with a large enough effect in the signal ratio in the repeat runs, not every such curve was filed as active; the % refers to the signal ratio; further: series mostly up to about 77 µM)
In short: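 Fluorescence (ex 405 nm; em 460 and 530 nm) was read 2 h after LiveBLAzer FRET substrate at RT. The preceding compound treatment of overnight-plated SBE-bla HEK293T cells lasted 5 h at 37 C.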

[8] = Human pregnane X receptor (PXR) small molecule agonists, qHTS cell viability counter screen (AID 1346977); further: nearly all actives have a fitted effect of over 50% in size
In short: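 Same-well viability read: CellTiter-Fluor added after 23 hr compound exposure, fluorescence measured 1 hr later. Cells were PXR-Luc HepG2 seeded at 2,000/well in 5% charcoal-stripped FBS medium, rested 5 hr before dosing at 37 C.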

[9] = Caspase-3/7 induction in HepG2 cells by small molecules, qHTS assay (AID 1346978); further: nearly all actives have a fitted effect of over 15% in size
In short: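 Wild-type HepG2 cells (2,000/well) were settled 5 h at 37 C, 5% CO2, then exposed to compounds in DMSO for 17 h. Caspase-3/7 activity was read by luminescence 30 min after adding Caspase-Glo 3/7 reagent at room temperature.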

[10] = Caspase-3/7 induction in CHO-K1 cells by small molecules, qHTS cell viability counter screen (AID 1346979); further: nearly all actives have a fitted effect of over 35% in size; further: potency means the concentration at half of the fitted maximal effect
In short: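 Cytotoxicity counter screen: CellTiter-Fluor added to compound-treated wild-type CHO-K1 cells at 16 h (37C, 5% CO2), fluorescence measured 1 h later; same wells as caspase-3/7 measurement.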

[11] = Caspase-3/7 induction in CHO-K1 cells by small molecules, qHTS assay (AID 1346980); further: nearly all actives have a fitted effect of over 15% in size
In short: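 Wild-type cells were seeded at 1,500 per well and settled 5 hr at 37 C, 5% CO2, then exposed to DMSO-dissolved compounds for 17 hr. Caspase-Glo 3/7 reagent was added, and luminescence was read after 30min at room temperature.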

[12] = Caspase-3/7 induction in HepG2 cells by small molecules, qHTS cell viability counter screen (AID 1346981); further: series mostly up to about 92 µM; nearly all actives have a fitted effect of over 30% in size
In short: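 The parent HepG2 line is plated at 2,000 cells per well and rested 5 hr before compound pinning from DMSO stocks. Following a 16-hr treatment at 37 C, a fluorogenic live-cell substrate (CellTiter-Fluor) reports viability after 1 hr.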

[13] = biological target: Nuclear receptor subfamily 1 group I member 2 (Homo sapiens) (UniProt O75469); test: Human pregnane X receptor (PXR) small molecule agonists, qHTS assay (AID 1346982); further: nearly all actives have a fitted effect of over 35% in size; further: potency means the concentration at half of the fitted maximal effect
Nuclear receptor subfamily 1 group I member 2 (Homo sapiens), sequence (O75469 whole entry, looked up): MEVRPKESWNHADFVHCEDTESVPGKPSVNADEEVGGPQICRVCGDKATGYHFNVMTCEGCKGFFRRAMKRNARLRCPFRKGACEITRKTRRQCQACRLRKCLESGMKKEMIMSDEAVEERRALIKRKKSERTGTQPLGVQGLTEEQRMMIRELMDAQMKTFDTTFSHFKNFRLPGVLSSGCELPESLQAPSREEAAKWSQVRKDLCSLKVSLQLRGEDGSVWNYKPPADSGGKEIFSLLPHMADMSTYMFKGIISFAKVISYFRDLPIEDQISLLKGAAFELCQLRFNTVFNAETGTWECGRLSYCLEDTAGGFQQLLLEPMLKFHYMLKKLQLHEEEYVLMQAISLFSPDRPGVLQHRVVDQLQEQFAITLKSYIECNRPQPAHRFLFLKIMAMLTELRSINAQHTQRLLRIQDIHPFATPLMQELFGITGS
In short: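 After plating in 5% charcoal-stripped FBS and a 5 hr rest, PXR-Luc HepG2 cells received compounds in DMSO. Following 24 hr at 37 C, ONE-Glo was added and light output read.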

[14] = biological target: Acetylcholinesterase (Homo sapiens) (UniProt P22303); test: Acetylcholinesterase (AChE) small molecule antagonists: enzyme-based qHTS assay (AID 1347397; calls by dose curve; further: nearly all actives have a fitted effect of over 55% in size; further: potency means the concentration at half of the fitted maximal effect); conditions: Potency: AChE enzyme activity inhibition
Acetylcholinesterase (Homo sapiens), sequence (P22303 whole entry, looked up): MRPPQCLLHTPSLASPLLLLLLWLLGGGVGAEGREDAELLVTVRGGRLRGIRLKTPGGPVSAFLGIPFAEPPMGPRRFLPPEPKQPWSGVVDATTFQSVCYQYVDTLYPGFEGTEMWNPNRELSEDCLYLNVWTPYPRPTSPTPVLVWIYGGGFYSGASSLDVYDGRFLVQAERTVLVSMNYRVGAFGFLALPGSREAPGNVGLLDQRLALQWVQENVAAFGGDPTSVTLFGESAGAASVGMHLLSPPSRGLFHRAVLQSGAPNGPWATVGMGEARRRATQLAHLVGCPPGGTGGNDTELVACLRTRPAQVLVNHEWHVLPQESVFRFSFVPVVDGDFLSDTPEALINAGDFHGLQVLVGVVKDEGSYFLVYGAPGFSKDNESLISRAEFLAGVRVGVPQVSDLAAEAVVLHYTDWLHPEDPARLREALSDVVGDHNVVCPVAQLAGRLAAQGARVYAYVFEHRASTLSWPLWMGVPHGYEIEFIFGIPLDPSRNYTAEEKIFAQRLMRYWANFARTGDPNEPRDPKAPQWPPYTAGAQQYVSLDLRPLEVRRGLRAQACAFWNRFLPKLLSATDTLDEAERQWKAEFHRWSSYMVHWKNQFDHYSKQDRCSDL
In short: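 Tox21 library chemicals are tested in qHTS format against recombinant human AChE. The enzyme, dispensed at 50 mU/mL, sits with compound for 30 min at room temperature. A DTNB–acetylthiocholine cocktail follows, and colour is read after 10 min.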

[15] = biological target: Thyrotropin-releasing hormone receptor (Homo sapiens) (UniProt P34981); test: qHTS assay to identify small molecule antagonists of the thyrotropin-releasing hormone receptor (TRHR) signaling pathway (AID 1346877; active means well fitted inhibition curve with a large enough effect in the repeat runs, not every such curve was filed as active; further: series mostly up to about 51 µM)
Thyrotropin-releasing hormone receptor (Homo sapiens), sequence (P34981 whole entry, looked up): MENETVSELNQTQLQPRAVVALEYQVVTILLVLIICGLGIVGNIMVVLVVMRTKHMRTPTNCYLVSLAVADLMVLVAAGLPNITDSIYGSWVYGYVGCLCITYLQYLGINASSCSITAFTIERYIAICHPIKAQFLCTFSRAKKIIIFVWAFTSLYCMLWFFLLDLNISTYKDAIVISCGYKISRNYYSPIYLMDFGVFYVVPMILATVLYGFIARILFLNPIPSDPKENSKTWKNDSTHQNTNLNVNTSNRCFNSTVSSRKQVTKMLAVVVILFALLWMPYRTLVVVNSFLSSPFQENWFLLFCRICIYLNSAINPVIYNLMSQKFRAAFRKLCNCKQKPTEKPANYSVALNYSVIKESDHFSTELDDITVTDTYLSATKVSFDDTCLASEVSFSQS
In short: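 Human TRHR in HEK293 cells; inhibition of the intracellular calcium rise triggered by 1 nM TRH was followed by fluorescence over 3 min. Compounds were run at 15 concentrations, three replicates each.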

[16] = biological target: Thyrotropin-releasing hormone receptor (Homo sapiens) (UniProt P34981); test: qHTS assay to identify small molecule agonists of the thyrotropin-releasing hormone receptor (TRHR) signaling pathway (AID 1346891; calls by dose curve; further: series mostly up to about 58 µM)
In short: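 Agonist-mode intracellular calcium readout: kinetic fluorescence over 3 min at 1 s intervals after compound addition to TRHR-HEK293 cells (18 h seeded, 2 h dye-loaded at 37 C). Fifteen concentrations, triplicates.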

[17] = biological target: Acetylcholinesterase (Homo sapiens) (UniProt P22303); test: Acetylcholinesterase (AChE) small molecule antagonists: colormetric cell-based qHTS assay (AID 1347395; calls by dose curve; further: nearly all actives have a fitted effect of over 30% in size; further: potency means the concentration at half of the fitted maximal effect)
In short: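 Colorimetric readout: DTNB quantifies thiocholine from acetylthiocholine hydrolysed by endogenous AChE of SH-SY5Y cells (2,000/well, plated overnight). Compound pretreatment 30 min, substrate incubation 90 min, both 37 C.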

[18] = biological target: Nuclear receptor subfamily 1 group I member 2 (Rattus norvegicus) (UniProt Q9R1A7); test: Rat pregnane X receptor (rPXR) activation by small molecules, qHTS assay (AID 1346983); conditions: rPXR luciferase reporter cells, One-Glo luminescence, 24 h; max activation: active compounds read high; further: nearly all actives have a fitted effect of over 20% in size
Nuclear receptor subfamily 1 group I member 2 (Rattus norvegicus), sequence (Q9R1A7 whole entry, looked up): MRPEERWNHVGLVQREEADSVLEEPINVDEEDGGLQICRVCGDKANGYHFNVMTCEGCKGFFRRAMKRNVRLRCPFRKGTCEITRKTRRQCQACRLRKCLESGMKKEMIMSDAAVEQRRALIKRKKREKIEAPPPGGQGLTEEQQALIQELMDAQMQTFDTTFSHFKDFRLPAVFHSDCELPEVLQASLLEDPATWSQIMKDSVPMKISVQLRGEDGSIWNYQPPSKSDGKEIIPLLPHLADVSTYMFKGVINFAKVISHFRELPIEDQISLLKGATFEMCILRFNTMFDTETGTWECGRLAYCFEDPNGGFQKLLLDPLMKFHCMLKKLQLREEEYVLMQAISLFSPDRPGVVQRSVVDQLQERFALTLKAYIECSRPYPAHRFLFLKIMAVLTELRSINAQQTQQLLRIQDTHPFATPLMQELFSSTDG
In short: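 Cell-based rPXR luciferase reporter assay, 2,000 cells per well, rested 5hr at 37 C before compound addition in DMSO, then 24 hr at 37 C. One-Glo reagent was added and luminescence read after 30 min at room temperature.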

[19] = biological target: Nuclear receptor subfamily 1 group I member 2 (Homo sapiens) (UniProt O75469); test: CYP3A4 induction through human pregnane X receptor (PXR) by small molecules, qHTS assay (AID 1346984); further: nearly all actives have a fitted effect of over 40% in size
In short: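 Human PXR activation is tracked via CYP3A4 promoter-luciferase in DPX-2 (HepG2) cells. Compounds treat cells for 24hr at 37C, and luminescence is read after One-Glo.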

[20] = biological target: Nuclear receptor subfamily 1 group I member 2 (Homo sapiens) (UniProt O75469); test: Human pregnane X receptor (PXR) activation by small molecules, qHTS assay (AID 1346985); further: nearly all actives have a fitted effect of over 40% in size
In short: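 DPX-2 cells (HepG2 co-transfected with a PXR response element and a CYP3A4-promoter luciferase construct) were seeded at 2,000 per well, rested 5 hr at 37C, then exposed to DMSO-dissolved compounds for 24 hr. Activation was read as luciferase luminescence.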

| SMILES | Potency [1] | Potency [2] | Potency [3] | Potency [4] | Potency [5] | Potency [6] | outcome [7] | Potency [8] | Potency [9] | Potency [10] | Potency [11] | Potency [12] | Potency [13] | Potency [14] | Potency [15] | Potency [16] | Potency [17] | max activation [18] | Potency [19] | Potency [20] |
| --- | --- | --- | --- | --- | --- | --- | --- | --- | --- | --- | --- | --- | --- | --- | --- | --- | --- | --- | --- | --- |
| O=C(Cl)c1ccccc1F | inactive | inactive | inactive | inactive | inactive | inactive | inactive | inactive | inactive | inactive | inactive | inactive | inactive | inactive |  |  |  |  |  |  |
| CCOP(=O)(OCC)Oc1cc(C)nc(C(C)C)n1 | inactive | inactive | inactive | inactive |  | inactive | inactive | inactive | inactive | inactive | inactive | inactive | inactive | 5.67 µM (active) | inactive | inactive | 0.142 µM (active) |  |  |  |
| CCCCN(CCCC)C(=S)S | inactive | inactive | inactive | inactive | inactive | inactive | inactive | inactive | inactive | inactive | inactive | inactive | 24.3 µM (active) | inactive |  |  |  |  |  |  |
| Oc1ccc([C@H]2CNCc3c2ccc(O)c3O)cc1O | inactive | inactive | inactive |  |  | inactive | inactive |  | inactive | 29.8 µM (active) |  |  | inactive | inactive | inactive | inactive |  |  |  |  |
| CN1C2CCC(C)(C)C1CC(OC(=O)C(O)(c1cccs1)c1cccs1)C2 (stereo not drawn) | inactive | inactive | inactive |  |  | inactive | inactive |  | inactive | inactive | inactive | inactive |  | inactive | inactive | inactive | inactive |  |  |  |
| N#CSCc1ccccc1 | inactive | inactive | inactive |  | inactive | inactive | inactive | inactive | inactive | inactive |  | inactive | 43.5 µM (active) | inactive | inactive | inactive | inactive |  |  |  |
| COP(=O)(OC)O/C(=C\Cl)c1cc(Cl)c(Cl)cc1Cl | inactive | 6.86 µM (active) | inactive |  | inactive | inactive | inactive | inactive | inactive |  | inactive | inactive | 54.5 µM (active) |  | inactive | inactive |  |  |  |  |
| O=C(O)CCCCCCNC1c2ccccc2CCc2ccccc21 | inactive | inactive | inactive |  |  | inactive | inactive | inactive | inactive | inactive | inactive | inactive | inactive | inactive |  |  |  |  |  |  |
| CCOC(=O)CCN(SN(C)C(=O)Oc1cccc2c1OC(C)(C)C2)C(C)C | inactive | inactive | inactive |  |  | inactive | inactive | inactive | inactive |  | inactive | inactive |  | 0.1 µM (active) |  |  | 0.252 µM (active) |  |  |  |
| C[N+]1(C)[C@@H]2CC[C@H]1CC(OC(=O)C(CO)c1ccccc1)C2 (stereo partly drawn) | inactive | inactive |  | inactive |  | inactive | inactive | inactive | inactive | inactive | inactive | inactive | inactive | inactive |  |  |  | 5.17% and -0.275% | inactive | inactive |
| CCn1cc[n+](C)c1 (tested in a mixture with another compound) | inactive | inactive |  | inactive |  | inactive | inactive | inactive | inactive | inactive | inactive | inactive | inactive |  |  |  |  |  |  |  |
| NC(=O)C(Cl)Cl | inactive | inactive | inactive |  | inactive | inactive | inactive | inactive | inactive | inactive | inactive | inactive | inactive | inactive | inactive | inactive |  |  |  |  |
| COP(=S)(NC(C)C)Oc1ccc(C)cc1[N+](=O)[O-] (stereo not drawn) | inactive | 7.7 µM (active) | inactive |  | inactive | inactive | inactive | inactive | inactive | inactive |  | inactive | 30.6 µM (active) | inactive | inactive | inactive | inactive |  |  |  |
| CCCCC/C=C\C/C=C\C/C=C\C/C=C\CCCC(=O)NCC(=O)O | inactive | 26.6 µM (active) | inactive |  |  | inactive | inactive | inactive | inactive |  |  | inactive | inactive | inactive |  |  | inactive |  |  |  |
| S=C=NCCc1ccccc1 | inactive | 19.4 µM (active) | 21.7 µM (active) |  | inactive | inactive | inactive |  | inactive |  | inactive | inactive | 54.6 µM (active) | inactive |  |  | inactive |  |  |  |
